Compounds without any hit were thinned out: in the full panel of roughly 83,000, 20% have a hit.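 Growth was measured after 48 h exposure to one concentration of compound in 96-well plates. Values under 10 count as active.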 Unmarked numbers belong to inactive results. The source made the active and inactive calls.

The subject of the assay is 786-0 renal. Description: NCI-60 one-dose screen, 48 h (100 = growth as untreated, 0 = no growth, -100 = all killed). The note with it: 10 µM unless noted.
In the case of `COc1ccc(NC(=O)c2sc3nc(C)c(C(=O)/C=C/c4cccc(OC)c4)cc3c2N)cc1`, the growth was 10.9%. For `Nc1nc2c([nH]1)c1[nH]c3ccccc3c1c1[nH]c3ccccc3c21` the value was 30.9%; for `Cc1ccc(-c2nc3nc(-c4ccc(F)cc4)nc(N4CCNCC4)c3o2)cc1`, -92.8% (active). For `COc1ccc(OC)c(C(=O)/C=C/c2cc3c(c(OC)c2OC)OCO3)c1` the value was 100%; for `CN1C(=O)/C(=C/c2ccc(C(=O)Nc3ncc(Cc4ccc(Cl)cc4)s3)cc2)SC1=S`, 47.5%; for `O=C(OCc1ccc2c(Cl)cc(Cl)c(O)c2n1)n1cncn1`, 45.7%. As for `C[C@]12C=CC(=O)C=C1CCC1C2[C@@H](O)C[C@@]2(C)C1CC[C@]2(O)C(=O)COC(=O)CCC(=O)O` (stereo partly drawn), the figure is 102%; as for `COc1ccc2c(c1)c(-c1noc(C(=O)c3cn(C)c4ccc(Br)cc34)n1)cn2C`, 112%; as for `COc1ccc(/C=N/C2=C(C#N)C(c3cccc(Cl)c3)c3c(ccc4ccccc34)O2)cc1` (stereo not drawn), 19.8%. Turning to `Cc1ccccc1Cn1cnc2ccc(-c3cc(NC(=O)c4ccc(NC5CCN(C)CC5)cc4)n[nH]3)cc21`, the growth is 85%.

On to `O=C1CC(N2C(=O)/C(=C/C(Cl)=C\c3ccc([N+](=O)[O-])cc3)SC2=S)C(=O)N1c1ccc(Cl)cc1` (stereo not drawn), for which the growth is -12.1% (active).

Consider `CCN(CC)CCOc1ccc(-c2c(-c3ccccc3)c(=O)oc3ccccc23)cc1`, for which the growth was 85%. With `CCNC(=O)c1[nH]cc(-c2ccccc2)c1-c1cc(OC)c2c(c1OC)OCO2`, the growth was 101%.

Values taken from PubChem BioAssay (NCI).
